Test results from paper PMC5540273 (PLoS ONE, 2017).

How the values were obtained:
Settings in all cases: concentration: 1 μM, replicates: in singlicate; n = 1
MYLK = test system: MYLK
MYO3A = test system: MYO3A
MYO3B = test system: MYO3B
NDR1 = test system: T1, NDR1
T1 construct: gene STK38

NDR2 = test system: NDR2
NEK10 = test system: NEK10
NEK11 = test system: NEK11
NEK1 = test system: NEK1
NEK2 = test system: NEK2
NEK3 = test system: NEK3
NEK4 = test system: NEK4
NEK5 = test system: NEK5
NEK6 = test system: NEK6
NEK7 = test system: NEK7
NEK9 = test system: NEK9
NIK = test system: T2, NIK
T2 construct: gene MAP3K14

NIM1 = test system: T3, NIM1
T3 construct: gene MGC42105

NLK = test system: NLK
OSR1 = test system: T4, OSR1
T4 construct: gene OXSR1

PAK1 = test system: PAK1
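Also: KINOMEscan kinase panel screen.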

| Structure (SMILES) | %Inh (MYLK) | %Inh (MYO3A) | %Inh (MYO3B) | %Inh (NDR1) | %Inh (NDR2) | %Inh (NEK10) | %Inh (NEK11) | %Inh (NEK1) | %Inh (NEK2) | %Inh (NEK3) | %Inh (NEK4) | %Inh (NEK5) | %Inh (NEK6) | %Inh (NEK7) | %Inh (NEK9) | %Inh (NIK) | %Inh (NIM1) | %Inh (NLK) | %Inh (OSR1) | %Inh (PAK1) |
| --- | --- | --- | --- | --- | --- | --- | --- | --- | --- | --- | --- | --- | --- | --- | --- | --- | --- | --- | --- | --- |
| COc1cc2ncn(-c3cc(OCc4ccncc4Br)c(C(N)=O)s3)c2cc1OC [GW854278] | 72% | 0% | 9% | 0% | 17% | 0% | 0% | 0% | 33% | 29% | 0% | 2% | 0% | 0% | 0% | 25% | 10% | 0% | 0% | 1% |
| CN1C(=O)C(Nc2cc(Cl)c(O)c(Cl)c2)=C(c2ccc(Cl)cc2)C1=O [SB-404321] | 0% | 0% | 8% | 0% | 0% | 0% | 0% | 0% | 0% | 16% | 0% | 7% | 0% | 0% | 0% | 30% | 0% | 0% | 0% | 0% |
| COc1cc2nccc(Nc3cccc(Oc4ccccc4)c3)c2cc1OC.Cl [GW284543] | 0% | 0% | 36% | 8% | 0% | 0% | 19% | 0% | 0% | 0% | 3% | 0% | 0% | 11% | 27% | 37% | 19% | 24% | 4% | 0% |
| CN(C)c1cc(-c2ccc3c(N)n[nH]c3c2)nc(N)n1 [GSK2219329] | 0% | 11% | 0% | 17% | 0% | 0% | 0% | 0% | 0% | 0% | 0% | 2% | 0% | 0% | 0% | 0% | 21% | 1% | 0% | 9% |
| Cc1nn2c(=O)cc(N3CCOCC3)nc2n1Cc1cccc(Cl)c1Cl [GSK2342769] | 16% | 0% | 0% | 0% | 0% | 0% | 0% | 0% | 2% | 0% | 9% | 0% | 0% | 0% | 0% | 0% | 12% | 0% | 8% | 9% |
| COc1ccc(Nc2nccc(N3CCC(NS(=O)(=O)c4ccc(NC(C)=O)cc4)C3)n2)cc1 (stereo not drawn) [GSK1379729] | 15% | 8% | 2% | 10% | 0% | 0% | 1% | 0% | 8% | 7% | 3% | 33% | 11% | 3% | 5% | 17% | 11% | 13% | 20% | 6% |
| COc1cc(Nc2nccc(N3CCC(NC(=O)C(C)c4ccc(Cl)cc4)C3)n2)cc(OC)c1OC (stereo not drawn) [GSK1379757] | 8% | 20% | 0% | 26% | 0% | 0% | 12% | 8% | 0% | 19% | 0% | 95.5% | 0% | 0% | 19% | 0% | 0% | 0% | 0% | 10% |
| COC(=O)c1c(-c2ccccc2)c2cc(Br)ccc2c(=O)n1Cc1ccc(NC(=O)CCC(=O)O)cc1 | 29% | 100% | 0% | 0% | 0% | 0% | 0% | 0% | 0% | 13% | 1% | 0% | 7% | 18% | 11% | 0% | 2% | 0% | 14% | 15% |
| CCn1c(-c2ccoc2)nc2cnccc21 [SB-733887] | 11% | 6% | 0% | 0% | 0% | 19% | 12% | 2% | 0% | 16% | 22% | 4% | 5% | 0% | 0% | 21% | 11% | 7% | 9% | 12% |
| O=C(Nc1n[nH]c2nc(-c3ccccc3)c(Cl)cc12)C1CC1 [SB-734909] | 37% | 0% | 12% | 8% | 0% | 0% | 11% | 0% | 0% | 33% | 23% | 11% | 0% | 0% | 2% | 13% | 6% | 11% | 0% | 0% |
| COc1cc(Nc2ccnc3ccc(C(F)(F)F)cc23)cc(OC)c1OC [GW577382] | 0% | 12% | 10% | 13% | 1% | 10% | 0% | 0% | 0% | 3% | 5% | 13% | 2% | 3% | 13% | 0% | 85% | 73% | 14% | 0% |
| Cc1nnc(-c2ccc(C)c(-c3ccc(C(=O)O)cc3)c2)o1 [GW608005] | 5% | 0% | 0% | 9% | 0% | 0% | 5% | 0% | 19% | 0% | 14% | 2% | 0% | 5% | 2% | 26% | 13% | 0% | 2% | 8% |
| Cl.NS(=O)(=O)c1cccc(Nc2cc(-c3ccc(F)cc3)n[nH]2)c1 [GW824645] | 0% | 0% | 0% | 47% | 5% | 8% | 0% | 0% | 0% | 14% | 0% | 0% | 0% | 0% | 0% | 45% | 3% | 0% | 0% | 4% |
| Cc1ccccc1COc1cc(-n2cnc3cc(Cl)ccc32)sc1C(N)=O [GW813349] | 5% | 0% | 0% | 3% | 1% | 0% | 0% | 0% | 5% | 13% | 0% | 6% | 0% | 4% | 0% | 9% | 5% | 0% | 0% | 0% |
| COC(=O)c1c(-c2ccccc2)c2cc(Br)ccc2c(=O)n1Cc1ccc(S(C)(=O)=O)cc1 | 20% | 26% | 0% | 7% | 19% | 0% | 0% | 0% | 10% | 21% | 17% | 0% | 20% | 3% | 6% | 0% | 15% | 0% | 4% | 24% |
| CN1C(=O)C(Nc2ccccc2)=C(c2ccccc2)C1=O [SB-300079] | 0% | 0% | 0% | 39% | 0% | 7% | 4% | 0% | 0% | 21% | 0% | 0% | 0% | 0% | 0% | 32% | 19% | 0% | 0% | 0% |
| Nc1n[nH]c2nnc(-c3ccccc3)c(-c3ccccc3)c12 [GW554060] | 16% | 0% | 0% | 9% | 10% | 9% | 5% | 0% | 0% | 4% | 0% | 0% | 0% | 0% | 0% | 100% | 28% | 0% | 9% | 0% |
| Nc1ncnc2c1ncn2-c1cccc(F)c1 [SKF-97560] | 38% | 0% | 0% | 15% | 17% | 53% | 38% | 0% | 0% | 25% | 21% | 25% | 0% | 0% | 0% | 18% | 48% | 0% | 28% | 5% |
| Cc1c(Cn2c(C)nn3c(=O)cc(N4CCO[C@H](C)C4)nc23)cccc1C(F)(F)F [GSK2373690] | 12% | 0% | 0% | 6% | 0% | 6% | 0% | 0% | 24% | 2% | 31% | 0% | 1% | 0% | 0% | 2% | 0% | 27% | 22% | 0% |
| CCc1nc(-c2cccc(C)c2)c(-c2ccncc2)s1 | 12% | 4% | 15% | 40% | 0% | 3% | 0% | 0% | 0% | 28% | 0% | 0% | 3% | 0% | 0% | 0% | 0% | 81% | 0% | 28% |
| Nc1nc(N)c2nc(-c3ccccc3)[nH]c2n1 [SKF-12778] | 0% | 0% | 19% | 33% | 0% | 58% | 13% | 0% | 0% | 0% | 8% | 10% | 5% | 9% | 6% | 0% | 0% | 2% | 22% | 0% |
